# Activity calls are given as the source filed them.
# How the values were obtained:
# [1] = optical density shifts of acrAB sulA E. coli – strain DRC41, OD650, 48 h, E. coli filamentation inducer project, primary screen (AID 1152); conditions: higher = more signal, called active from +8 up or from −8 down;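 further: E. coli MC1000 strain DRC41 lacking acrAB efflux pump and sulA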
# [2] = probe aLefty1 binding on compound microarray – biochemical, small-molecule microarray, 635/667 nm fluorescence, primary screen (AID 1153); conditions: higher = more signal;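 further: score merges spot fluorescence with signal-to-noise ratio from the scanned slide images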
# [3] = plasmodial surface anion channel blockers, osmotic lysis – cell-based, P. falciparum Indochina, OD700, 1 h, primary screen (AID 1154); conditions: P. falciparum Indochina infected RBC osmotic lysis, higher = more signal, called active from +8 up or from −8 down
# [4] = plasmodial surface anion channel blockers, osmotic lysis – cell-based, P. falciparum Indochina, OD700, 2 h, primary screen (AID 1155);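 further: lysis reports solute entry through the parasite surface anion channel PSAC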; conditions: P. falciparum Indochina infected erythrocytes, higher = more signal, called active from +8 up or from −8 down
# [5] = changes in parasitized red cell lysis, either direction – P. falciparum Indochina, OD700, 3 h, PSAC antagonist project, primary screen (AID 1156); conditions: P. falciparum-infected erythrocytes, osmotic lysis, higher = more signal, called active from +8 up or from −8 down
# [6] = plasmodial surface anion channel blockers, osmotic lysis – cell-based, P. falciparum Indochina, OD700, 18 h, primary screen (AID 1157); conditions: P. falciparum Indochina infected erythrocytes, osmotic lysis OD700, 18 h; higher = more signal, called active from +8 up or from −8 down
# [7] = S6 kinase pathway phospho-S6 level changes – cell-based, A549, cytoblot, luminescence, serum-stimulated, primary screen (AID 1158); conditions: 5 h, higher = more signal;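 further: serum-stimulated A549 lung adenocarcinoma cells; signal is phosphorylated S6 detected by cytoblot immunostaining with HRP secondary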
# [8] = target: NADPH oxidase 2 (Homo sapiens) (UniProt P04839); experiment: compounds shifting NOX2 Amplex Red fluorescence – cell-based, HEK293-NOX2, PMA-stimulated, NOX inhibitor project, primary screen (AID 1159); conditions: 45 min, higher = more signal, called active from +8 up or from −8 down; further: test concentration not given here
# Chain of NADPH oxidase 2 (Homo sapiens) (P04839 whole entry, looked up): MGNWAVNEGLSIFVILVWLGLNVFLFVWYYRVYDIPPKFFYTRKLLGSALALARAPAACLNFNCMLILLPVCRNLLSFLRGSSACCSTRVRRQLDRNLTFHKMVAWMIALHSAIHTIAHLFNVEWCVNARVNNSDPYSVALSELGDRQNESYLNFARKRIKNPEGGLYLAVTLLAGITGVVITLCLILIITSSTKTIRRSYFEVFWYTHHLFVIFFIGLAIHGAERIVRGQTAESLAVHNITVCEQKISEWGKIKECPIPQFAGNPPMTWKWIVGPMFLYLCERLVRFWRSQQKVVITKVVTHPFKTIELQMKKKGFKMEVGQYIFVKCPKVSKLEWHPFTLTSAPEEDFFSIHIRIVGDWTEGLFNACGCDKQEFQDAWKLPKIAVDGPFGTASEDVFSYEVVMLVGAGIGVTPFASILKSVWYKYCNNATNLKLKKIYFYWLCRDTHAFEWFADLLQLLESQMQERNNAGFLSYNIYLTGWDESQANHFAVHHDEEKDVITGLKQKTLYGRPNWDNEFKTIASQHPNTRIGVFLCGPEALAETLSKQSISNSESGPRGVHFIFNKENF
# [9] = target: NADPH oxidase 4 (Homo sapiens) (UniProt Q9NPH5); experiment: compounds shifting NOX4 Amplex Red fluorescence – cell-based, HEK293-NOX4, tetracycline-induced, NOX inhibitor project, primary screen (AID 1160); conditions: HEK293-NOX4, Amplex Red H2O2 fluorescence, 45 min; higher = more signal, called active from +8 up or from −8 down
# Chain of NADPH oxidase 4 (Homo sapiens) (Q9NPH5 whole entry, looked up): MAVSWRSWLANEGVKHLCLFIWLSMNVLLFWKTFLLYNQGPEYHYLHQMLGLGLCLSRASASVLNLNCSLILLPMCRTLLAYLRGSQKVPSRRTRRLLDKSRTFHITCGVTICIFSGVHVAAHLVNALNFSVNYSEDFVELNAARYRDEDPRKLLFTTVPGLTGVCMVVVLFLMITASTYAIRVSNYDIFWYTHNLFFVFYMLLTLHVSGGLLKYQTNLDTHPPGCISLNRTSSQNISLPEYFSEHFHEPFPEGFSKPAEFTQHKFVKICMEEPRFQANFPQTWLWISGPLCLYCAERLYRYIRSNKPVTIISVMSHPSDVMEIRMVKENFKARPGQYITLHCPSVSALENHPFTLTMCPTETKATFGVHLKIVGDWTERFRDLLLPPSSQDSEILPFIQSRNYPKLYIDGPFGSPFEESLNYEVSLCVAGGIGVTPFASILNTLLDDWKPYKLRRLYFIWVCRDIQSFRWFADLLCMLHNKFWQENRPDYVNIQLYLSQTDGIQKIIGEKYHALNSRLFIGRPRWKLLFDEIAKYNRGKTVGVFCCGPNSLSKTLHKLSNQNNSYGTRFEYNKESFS
# [10] = target: NADPH oxidase 5 (Homo sapiens) (UniProt Q96PH1); experiment: compounds shifting NOX5 Amplex Red fluorescence – cell-based, HEK293-NOX5, NOX inhibitor project, primary screen (AID 1161); conditions: HEK293-NOX5, ionomycin, 45 min, higher = more signal
# Chain of NADPH oxidase 5 (Homo sapiens) (Q96PH1 whole entry, looked up): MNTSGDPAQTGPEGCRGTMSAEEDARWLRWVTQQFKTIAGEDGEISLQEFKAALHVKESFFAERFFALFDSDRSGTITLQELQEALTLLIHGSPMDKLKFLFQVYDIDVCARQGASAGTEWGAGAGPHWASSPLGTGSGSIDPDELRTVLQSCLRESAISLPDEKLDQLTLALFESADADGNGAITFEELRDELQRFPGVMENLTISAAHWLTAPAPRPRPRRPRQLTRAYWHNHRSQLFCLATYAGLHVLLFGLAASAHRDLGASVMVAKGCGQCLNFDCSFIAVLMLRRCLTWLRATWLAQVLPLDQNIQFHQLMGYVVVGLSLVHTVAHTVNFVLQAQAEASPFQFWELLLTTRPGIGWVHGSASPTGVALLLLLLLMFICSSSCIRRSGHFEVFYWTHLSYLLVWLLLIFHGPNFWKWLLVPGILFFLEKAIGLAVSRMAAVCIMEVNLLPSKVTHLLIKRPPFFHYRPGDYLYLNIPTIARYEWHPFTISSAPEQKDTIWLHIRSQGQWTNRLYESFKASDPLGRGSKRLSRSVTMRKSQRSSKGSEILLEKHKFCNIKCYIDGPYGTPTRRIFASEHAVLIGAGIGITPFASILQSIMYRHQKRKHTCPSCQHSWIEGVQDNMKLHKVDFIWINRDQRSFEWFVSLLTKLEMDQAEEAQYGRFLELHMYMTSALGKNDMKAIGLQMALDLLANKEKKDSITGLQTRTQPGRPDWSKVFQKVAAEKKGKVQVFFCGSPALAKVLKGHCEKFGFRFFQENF
# [11] = compound effects on lung adenocarcinoma cell viability – A549, calcein-AM fluorescence, 48 h, basal, profiling panel (AID 1162); conditions: higher = more signal; further: test concentration not given here
# [12] = compound effects on differentiated 3T3-L1 adipocyte viability – cell-based, 3T3-L1 adipocytes, calcein-AM fluorescence, 48 h, basal, profiling panel (AID 1163); conditions: 3T3-L1 adipocytes viability, higher = more signal; further: test concentration not given here
# [13] = compound effects on hepatocellular carcinoma cell viability – HepG2, calcein-AM fluorescence, 48 h, basal, profiling panel (AID 1164); conditions: higher = more signal; further: test concentration not given here
# [14] = compound effects on multiple myeloma cell viability – MM1S, calcein-AM fluorescence, 48 h, basal, profiling panel (AID 1165); conditions: higher = more signal; further: test concentration not given here
# [15] = calcein-AM signal in unstimulated myeloma cells – cell-based, calcein-AM fluorescence, 48 h, PK04 Diversity Set, profiling panel (AID 1166); conditions: RPMI8226 myeloma viability, higher = more signal;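 further: cells grown under basal conditions without added stimulus; test concentration not given here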
# [16] = JC-1 mitochondrial signal, unstimulated HepG2 cells – cell-based, JC-1 fluorescence, 24 h, 100 nL compound, profiling panel (AID 1167); conditions: HepG2 mitochondrial potential, higher = more signal; further: test concentration not given here
# [17] = JC-1 mitochondrial signal, unstimulated adipocytes – cell-based, JC-1 fluorescence, 3T3-L1 adipocytes, 24 h, 100 nL compound, profiling panel (AID 1168); conditions: JC-1 mitochondrial fluorescence, higher = more signal, called active from +8 up or from −8 down; further: test concentration not given here
# [18] = JC-1 mitochondrial signal, unstimulated myeloma cells – cell-based, JC-1 fluorescence, RPMI8226, 24 h, 100 nL compound, profiling panel (AID 1169); conditions: JC-1 mitochondrial potential fluorescence, higher = more signal; further: test concentration not given here
# [19] = JC-1 mitochondrial signal, unstimulated MM1S myeloma – cell-based, JC-1 fluorescence, 24 h, 100 nL compound, profiling panel (AID 1170); conditions: MM1S mitochondrial potential, higher = more signal; further: test concentration not given here
# [20] = resazurin metabolic signal in A549 cells – cell-based, resazurin fluorescence, 24 h, PK04 Diversity Set, profiling panel (AID 1171); conditions: A549 viability, higher = more signal, called active from +8 up or from −8 down; further: test concentration not given here
SMILES,z-score [1],composite z-score [2],z-score [3],z-score [4],z-score [5],z-score [6],z-score [7],z-score [8],z-score [9],z-score [10],z-score [11],z-score [12],z-score [13],z-score [14],z-score [15],z-score [16],z-score [17],z-score [18],z-score [19],z-score [20]
CC=CC1=C(CO)[C@H](O)[C@H]2O[C@H]2[C@@H]1O,-0.412 (inactive),-0.106,-0.312 (inactive),0.367 (inactive),-0.242 (inactive),0.172 (inactive),-0.325,0.623 (inactive),-0.191 (inactive),0.109,-0.37,0.309,0.366,-0.948,-0.671,-0.206,0.00909 (inactive),-0.225,-0.244,-0.337 (inactive)
CC(CCN1CCCCc2nc(C)c(C)cc21)=NO[C@@H](C)c1cc(-c2c(C)cc(C)cc2C)no1,0.393 (inactive),-0.196,3 (inactive),0.49 (inactive),1.54 (inactive),0.588 (inactive),0.13,-1.79 (inactive),-0.125 (inactive),-2.5,1.08,0.531,0.148,-2.9,-3.77,4,0.159 (inactive),-0.831,-1.74,2.06 (inactive)
CC(CCN1CCCCc2nc(C)c(C)cc21)=NO[C@H](C)c1cn([C@@H]2COC[C@H]2O)nn1,0.431 (inactive),-0.0088,0.682 (inactive),0.406 (inactive),0.116 (inactive),0.342 (inactive),-0.363,-0.526 (inactive),0.167 (inactive),-0.376,0.368,-0.807,0.251,0.287,0.0323,0.0457,0.229 (inactive),1.18,-0.992,-0.454 (inactive)
CC(CCN1CCCc2nc(C)c(C)cc21)=NO[C@H](C)c1cn([C@H](CO)Cc2ccccc2)nn1,0.115 (inactive),0.0402,5.14 (inactive),0.985 (inactive),2.45 (inactive),0.638 (inactive),-0.0039,-0.443 (inactive),-0.076 (inactive),0.863,-0.385,0.849,-0.456,-0.0916,-1.88,0.0197,-2.16 (inactive),0.136,0.859,-0.254 (inactive)
C[C@H]1CC[C@H]2C(=O)O[C@H](CO)CN2[C@@H]1c1ccc(Br)cc1,-0.0016 (inactive),0.0012,1.51 (inactive),0.939 (inactive),0.0454 (inactive),0.49 (inactive),-0.337,-0.431 (inactive),-0.191 (inactive),-0.489,0.889,-0.214,0.547,0.349,-0.73,0.0194,-0.526 (inactive),0.301,-0.434,0.581 (inactive)
CCOC(=O)[C@H](CC(C)C)NC(=O)CCC1CC(OC(=O)NCCc2ccc(F)cc2)CC2(CCCC(COC(=O)NCCOC)O2)O1 (stereo not given in full),-1.39 (inactive),-0.198,3.18 (inactive),0.621 (inactive),0.0768 (inactive),-0.0213 (inactive),-0.474,-0.25 (inactive),0.998 (inactive),1.19,0.0721,-1.02,-0.384,0.695,0.124,-1.21,-0.459 (inactive),0.64,0.441,0.305 (inactive)
COc1ccc(COC(=O)NN=C2C[C@@H](O)[C@@H](O)[C@@H]3[C@@H]4C(=O)N(C[C@@H]5CCCO5)C(=O)[C@@H]4CC[C@H]23)cc1,-0.39 (inactive),0.544,3.23 (inactive),0.632 (inactive),0.398 (inactive),0.548 (inactive),-0.308,-3.46 (inactive),0.223 (inactive),0.0239,0.0369,-0.0792,-0.592,0.634,-0.107,-0.402,-1.22 (inactive),-0.148,-1.02,-0.0101 (inactive)
CCOC(=O)CCN1C(=O)[C@H]2[C@H]3[C@H](O)[C@H](O)CC(=NOCC=C(C)CCC=C(C)C)[C@H]3CC[C@H]2C1=O,1.04 (inactive),0.148,1.09 (inactive),0.887 (inactive),1.25 (inactive),0.378 (inactive),0.199,-4.23 (inactive),0.943 (inactive),0.546,0.844,-1.23,0.536,0.345,0.15,0.572,0.408 (inactive),0.523,-1.44,-1.1 (inactive)
CCOC(=O)[C@H](Cc1ccccc1)NC(=O)CCC1CC(OC(=O)NCc2ccc3c(c2)OCO3)CC2(CCCC(COC(=O)NCCc3ccc(Cl)cc3)O2)O1 (stereo not given in full),-0.393 (inactive),-0.281,1.44 (inactive),-0.0302 (inactive),-0.249 (inactive),-0.741 (inactive),1.51,-0.194 (inactive),0.396 (inactive),1.63,1.81,0.71,0.622,-0.845,-0.167,0.783,0.361 (inactive),-0.162,-1.27,-0.455 (inactive)

# From PubChem BioAssay
